Test results from PubChem BioAssay (EPA / NIEHS).
Inconclusive results are not listed. Activity calls are given as the source filed them. Rule for the calls: active = hit-call score of the fitted dose curve at least 0.9, where 1 is the maximum; inconclusive = response in the unintended direction; inactive = score below 0.9.

The molecules below were run against Estrogen receptor (Homo sapiens) + Estrogen receptor beta (Homo sapiens) (UniProt P03372+Q92731) (assay: OT_ER_ERaERb_1440: Odyssey Thera (OT) 24-hour HEK293T Protein-Complementation Assay for Estrogen Receptor-alpha/-beta Homodimer (AID 2283356);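 note: heteromer of ER alpha and ER beta binding domains; hits raise reporter fluorescence and both agonists and antagonists give an increase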).
Sequence of Estrogen receptor (Homo sapiens) + Estrogen receptor beta (Homo sapiens) (P03372 whole entry, looked up, the tested form may be a part): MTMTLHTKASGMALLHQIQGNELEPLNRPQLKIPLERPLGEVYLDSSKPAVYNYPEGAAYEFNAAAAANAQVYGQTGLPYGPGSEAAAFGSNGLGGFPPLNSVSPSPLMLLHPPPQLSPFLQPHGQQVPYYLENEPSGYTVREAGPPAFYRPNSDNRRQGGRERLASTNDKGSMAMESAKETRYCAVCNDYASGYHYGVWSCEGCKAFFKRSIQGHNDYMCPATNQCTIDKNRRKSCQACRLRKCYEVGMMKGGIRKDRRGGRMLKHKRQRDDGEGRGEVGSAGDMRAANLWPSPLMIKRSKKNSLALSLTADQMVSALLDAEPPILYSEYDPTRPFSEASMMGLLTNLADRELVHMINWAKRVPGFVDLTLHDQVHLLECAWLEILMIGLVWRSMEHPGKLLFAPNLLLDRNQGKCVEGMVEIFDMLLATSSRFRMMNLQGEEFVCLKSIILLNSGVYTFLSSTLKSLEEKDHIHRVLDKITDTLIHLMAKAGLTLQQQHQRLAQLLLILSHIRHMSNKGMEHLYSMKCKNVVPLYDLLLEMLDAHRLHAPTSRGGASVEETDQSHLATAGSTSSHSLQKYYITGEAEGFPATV
Sequence of Estrogen receptor (Homo sapiens) + Estrogen receptor beta (Homo sapiens) (Q92731 whole entry, looked up, the tested form may be a part): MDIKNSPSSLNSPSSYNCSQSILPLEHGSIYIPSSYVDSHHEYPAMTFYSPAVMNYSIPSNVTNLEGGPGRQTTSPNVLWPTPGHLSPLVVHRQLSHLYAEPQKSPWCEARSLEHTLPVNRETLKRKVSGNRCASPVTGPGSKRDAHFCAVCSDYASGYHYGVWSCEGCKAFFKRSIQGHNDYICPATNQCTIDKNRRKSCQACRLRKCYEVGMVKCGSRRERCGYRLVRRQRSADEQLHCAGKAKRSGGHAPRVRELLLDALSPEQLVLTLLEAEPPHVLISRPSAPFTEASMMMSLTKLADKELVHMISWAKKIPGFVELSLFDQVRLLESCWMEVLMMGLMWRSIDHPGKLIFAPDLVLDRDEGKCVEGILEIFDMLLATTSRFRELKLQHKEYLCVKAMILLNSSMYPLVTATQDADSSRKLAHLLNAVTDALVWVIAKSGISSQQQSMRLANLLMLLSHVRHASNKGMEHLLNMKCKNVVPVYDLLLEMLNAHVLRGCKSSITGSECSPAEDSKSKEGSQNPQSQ
How it was run: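 Stable HEK293T PCA line, ERα LBD 310-547 + ERβ LBD 263-489 fused to reporter fragments; 24 h treatment; fluorescence read by laser scanning cytometry; positive fitting direction relative to DMSO.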
In the case of `c1cc(-c2ccncc2)ccn1`, the outcome is reported as “inactive”.
For `Cc1c(C(=O)O)c(O)cc2c1C(=O)c1c(O)c([C@@H]3O[C@H](CO)[C@@H](O)[C@H](O)[C@H]3O)c(O)c(O)c1C2=O`, the outcome was “inactive”.
In the case of `Nc1nc(N)c2nc(CNc3ccc(C(=O)N[C@@H](CCC(=O)O)C(=O)O)cc3)cnc2n1`, the outcome is reported as “inactive”.
`COC(=O)c1ccc(O)cc1` was tested, and the AC50 was 74.6 µM (active).
For `CC1=C(/C=C/C(C)=C/C=C/C(C)=C/CO)C(C)(C)CCC1`, the outcome was “inactive”.
In the case of `CNCc1cc(F)ccc1Oc1ccc(Cl)c(Cl)c1`, the outcome is reported as “inactive”.
In the case of `Nc1ccccc1N`, the outcome is reported as “inactive”.
With `CCCCOC(=O)CCCCCCCCC(=O)OCCCC` the outcome was “inactive”.
In the case of `CCCCCCC(=O)OCC`, the outcome is reported as “inactive”.
For `Cc1ccc(C(C)C)c(O)c1`, the outcome was “inactive”.
`CCCCC(CC)COC(=O)CC(C(=O)OCC(CC)CCCC)S(=O)(=O)O` (stereo not drawn) was tested, and the outcome was “inactive”.
For `CCCCCCCCCCO`, the outcome was “inactive”.
In the case of `Clc1cc(Cl)c(Cl)cc1Cl`, the outcome is reported as “inactive”.
For `CCc1c(C(=O)NN2CCCCC2)nn(-c2ccc(Cl)cc2Cl)c1-c1ccc(Br)cc1`, the outcome was “inactive”.
In the case of `CCCCCCCC=O`, the outcome is reported as “inactive”.
In the case of `Oc1ccc2ccccc2c1N=Nc1ccccc1`, the outcome is reported as “inactive”.
In the case of `O=C(O)CCCCC(=O)O`, the outcome is reported as “inactive”.
With `O=c1c(O)c(-c2ccc(O)c(O)c2)oc2cc(O)cc(O)c12` the AC50 was 24.8 µM (active).
For `CCOC(=O)C(C)(C)Oc1ccc(Cl)cc1`, the outcome was “inactive”.
`CC(=O)OCCOCCOCCOC(C)=O` was tested, and the outcome was “inactive”.
With `Oc1ccc2c(c1)OC[C@@H](N1CCC(O)(c3ccc(F)cc3)CC1)[C@H]2O` the outcome was “inactive”.
For `C[Si]1(C)O[Si](C)(C)O[Si](C)(C)O[Si](C)(C)O1`, the outcome was “inactive”.
`CC(C)c1ccc(C(=O)N=C(N)N)cc1S(C)(=O)=O` was tested, and the outcome was “inactive”.
For `NCC1(Cc2noc(=O)[nH]2)CCCCC1`, the outcome was “inactive”.
`C1CCC(SSC2CCCCC2)CC1` was tested, and the outcome was “inactive”.

These molecules were tested against Estrogen receptor beta (Homo sapiens) (UniProt Q92731) (assay: OT_ER_ERbERb_0480: Odyssey Thera (OT) 8-hour HEK293T Protein-Complementation Assay for Estrogen Receptor-beta/-beta Homodimer (AID 2283357);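 note: active means signal gain over DMSO baseline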).
Sequence of Estrogen receptor beta (Homo sapiens) (Q92731 whole entry, looked up, the tested form may be a part): as above
How it was run: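 Homodimerization of ER-beta LBD measured by protein-fragment complementation in HEK293T; 8 h dosing; fixed, Draq5 counterstain; fluorescence intensity gain over DMSO baseline, positive fitting direction; laser scanning cytometry.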
In the case of `c1cc(-c2ccncc2)ccn1`, the outcome is reported as “inactive”.
For `O=C(N[C@@H](Cc1ccccc1)[C@@H](O)C(=O)N1C[C@@H](O)[C@@H](O)C1)c1cc2cc(Cl)ccc2[nH]1`, the outcome was “inactive”.
`Cc1c(C(=O)O)c(O)cc2c1C(=O)c1c(O)c([C@@H]3O[C@H](CO)[C@@H](O)[C@H](O)[C@H]3O)c(O)c(O)c1C2=O` was tested, and the outcome was “inactive”.
In the case of `Nc1nc(N)c2nc(CNc3ccc(C(=O)N[C@@H](CCC(=O)O)C(=O)O)cc3)cnc2n1`, the outcome is reported as “inactive”.
For `COC(=O)c1ccc(O)cc1`, the AC50 was 63.3 µM (active).
For `CC1=C(/C=C/C(C)=C/C=C/C(C)=C/CO)C(C)(C)CCC1`, the outcome was “inactive”.
With `CNCc1cc(F)ccc1Oc1ccc(Cl)c(Cl)c1` the outcome was “inactive”.
`CCCCOC(=O)CCCCCCCCC(=O)OCCCC` was tested, and the outcome was “inactive”.
For `CCCCCCC(=O)OCC`, the outcome was “inactive”.
`Cc1ccc(C(C)C)c(O)c1` was tested, and the AC50 was 33.9 µM (active).
In the case of `CCCCCCCCCCO`, the outcome is reported as “inactive”.
In the case of `Clc1cc(Cl)c(Cl)cc1Cl`, the outcome is reported as “inactive”.
`CCc1c(C(=O)NN2CCCCC2)nn(-c2ccc(Cl)cc2Cl)c1-c1ccc(Br)cc1` was tested, and the outcome was “inactive”.
With `CCCCCCCC=O` the outcome was “inactive”.
For `O=C(O)CCCCC(=O)O`, the outcome was “inactive”.
`O=c1c(O)c(-c2ccc(O)c(O)c2)oc2cc(O)cc(O)c12` was tested, and the AC50 was 2.32 µM (active).
For `CCOC(=O)C(C)(C)Oc1ccc(Cl)cc1`, the outcome was “inactive”.
For `CC(=O)OCCOCCOCCOC(C)=O`, the outcome was “inactive”.
With `Oc1ccc2c(c1)OC[C@@H](N1CCC(O)(c3ccc(F)cc3)CC1)[C@H]2O` the outcome was “inactive”.
`C[Si]1(C)O[Si](C)(C)O[Si](C)(C)O[Si](C)(C)O1` was tested, and the outcome was “inactive”.
For `CC(C)c1ccc(C(=O)N=C(N)N)cc1S(C)(=O)=O`, the outcome was “inactive”.
`NCC1(Cc2noc(=O)[nH]2)CCCCC1` was tested, and the outcome was “inactive”.
`C1CCC(SSC2CCCCC2)CC1` was tested, and the AC50 was 34.1 µM (active).
